Data on 6 compounds can be found in PubChem BioAssay (EPA / NIEHS).

Molecules are shown by their SMILES. Where “and” joins values, the source holds several entries; their conditions need not be identical. Identical values can stand only once. Records with an inconclusive call do not appear. More than one record can exist for a structure, and the calls need not agree. Calls of active or inactive are those of the source. Rule for the calls, unless noted: active = hit-call score of the fitted dose curve at least 0.9, where 1 is the maximum; inactive = score below 0.9.

For orientation: AC50 means the concentration giving half of the maximal activity seen.

Assay [1] is described as follows: BSK_4H_Eotaxin3: BioMAP Diversity Plus: 4H Assay for Eotaxin 3 Biomarker Activity (AID 2283000).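 For outcome: CCL26 protein level quantified by ELISA in parallel with SRB cytotoxicity check.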 Particulars: primary human endothelial cells (HUVEC); actives raise or lower the signal. Summed up:
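ELISA quantitation of CCL26 (Eotaxin-3) protein from chemically dosed human vascular endothelial cells at 24 h; increases and decreases both scored relative to DMSO-treated baseline.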

Assay [2] concerns the target human Peroxisome Proliferator-activated Receptor alpha (PPARa), PPARA (gene 5465) (UniProt Q07869). In words: ATG_PPARa_TRANS: Attagene TRANS-FACTORIAL HepG2 Assay for human Peroxisome Proliferator-activated Receptor alpha (PPARa) (AID 2283001; active = hit-call score of the fitted dose curve at least 0.9, where 1 is the maximum). The method, boiled down:
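Reporter transcripts quantified by RT-PCR plus capillary electrophoresis after 24 h treatment, fitted upward relative to DMSO. Cells: human HepG2 transiently carrying multiple GAL4-UAS reporter units driven by NR-Gal4 chimeras.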

Read-out in assay [3]: Intercellular Adhesion Molecule 1 (ICAM1), ICAM1 (gene 3383)
In words: BSK_3C_ICAM1: BioMAP Diversity Plus: 3C Assay for Intercellular Adhesion Molecule 1 (ICAM1) Biomarker Activity (AID 2283003). The following applies: primary human endothelial cells (HUVEC); actives raise or lower the signal. Summed up:
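ELISA readout of ICAM1 in human umbilical vein endothelial cells in the 3C system, taken 24 h post-dose. Gain or loss of signal versus DMSO was fitted in both directions, with SRB total-protein staining run in parallel.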

The target in assay [4] is Retinoic acid receptor alpha (Homo sapiens) (UniProt P10276). Nature of the assay: ATG_RARa_TRANS: Attagene TRANS-FACTORIAL HepG2 Assay for human Retinoic Acid Receptor alpha (RARa) (AID 2283005; active = hit-call score of the fitted dose curve at least 0.9, where 1 is the maximum). Summed up: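 Reporter transcripts, measured by RT-PCR with fluorescent labeling and capillary electrophoresis after 24 h dosing, reflect activity of an exogenous human RARa–GAL4 fusion in transiently transfected HepG2. Fitted for increase relative to DMSO.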
Chain of Retinoic acid receptor alpha (Homo sapiens) (P10276 whole entry, looked up, the tested form may be a part): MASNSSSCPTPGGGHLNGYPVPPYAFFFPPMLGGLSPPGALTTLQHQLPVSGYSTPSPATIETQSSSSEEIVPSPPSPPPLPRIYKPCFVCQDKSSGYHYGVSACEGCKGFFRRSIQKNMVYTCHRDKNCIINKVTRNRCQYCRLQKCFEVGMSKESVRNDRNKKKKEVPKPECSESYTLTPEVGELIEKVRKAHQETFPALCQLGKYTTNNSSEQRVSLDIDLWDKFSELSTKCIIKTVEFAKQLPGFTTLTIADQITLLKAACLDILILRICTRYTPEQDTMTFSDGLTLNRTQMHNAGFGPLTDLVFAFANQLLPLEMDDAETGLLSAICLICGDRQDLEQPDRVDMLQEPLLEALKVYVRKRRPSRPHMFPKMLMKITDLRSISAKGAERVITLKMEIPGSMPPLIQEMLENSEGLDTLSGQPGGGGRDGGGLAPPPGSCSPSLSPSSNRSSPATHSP

The nature of assay [5]: BSK_3C_Proliferation: Cell Proliferation Assessment in the BioMAP Diversity Plus: 3C Assay (AID 2283006).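 For AC50: potency may reflect either rise or fall in cell number versus DMSO.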 Particulars: primary human endothelial cells (HUVEC). Summed up: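 Proliferation as total protein: sulforhodamine B (0.1%) stain of TCA-fixed subconfluent human umbilical vein endothelial cells, absorbance 560 nm, 48 h after dosing. Activity fitted in both directions against DMSO baseline.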

In assay [6] the target is Peroxisome proliferator-activated receptor gamma (Homo sapiens) (UniProt P37231). Nature of the assay: ATG_PPARg_TRANS: Attagene TRANS-FACTORIAL HepG2 Assay for human Peroxisome Proliferator-activated Receptor-gamma (PPARg) (AID 2283007; active = hit-call score of the fitted dose curve at least 0.9, where 1 is the maximum). Summed up: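 HepG2 cells are transiently transfected with GAL4-UAS reporter units driven by chimeric NR-Gal4 fusions and dosed for 24 h. Reporter mRNA is quantified by RT-PCR, 6-FAM labelling, HpaI digestion and capillary electrophoresis. Induction is scored against DMSO.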
Chain of Peroxisome proliferator-activated receptor gamma (Homo sapiens) (P37231 whole entry, looked up, the tested form may be a part): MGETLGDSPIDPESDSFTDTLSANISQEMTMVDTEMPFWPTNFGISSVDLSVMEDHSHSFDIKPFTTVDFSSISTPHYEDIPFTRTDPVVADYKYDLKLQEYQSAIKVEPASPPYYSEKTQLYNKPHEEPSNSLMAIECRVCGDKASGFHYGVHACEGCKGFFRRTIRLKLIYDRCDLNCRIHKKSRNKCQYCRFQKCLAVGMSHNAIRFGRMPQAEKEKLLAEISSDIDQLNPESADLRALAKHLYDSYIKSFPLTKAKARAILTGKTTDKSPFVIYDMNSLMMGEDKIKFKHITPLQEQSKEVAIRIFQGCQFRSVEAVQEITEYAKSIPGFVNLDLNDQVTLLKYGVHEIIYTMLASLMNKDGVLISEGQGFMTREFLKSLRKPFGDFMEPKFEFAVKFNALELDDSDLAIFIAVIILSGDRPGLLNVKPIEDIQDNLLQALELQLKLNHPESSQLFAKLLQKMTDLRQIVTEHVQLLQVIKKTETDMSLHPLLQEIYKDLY

Assay [7] concerns the target human Retinoic Acid Receptor gamma (RARg), RARG (gene 5916) (UniProt P13631). Nature of the assay: ATG_RARg_TRANS: Attagene TRANS-FACTORIAL HepG2 Assay for human Retinoic Acid Receptor gamma (RARg) (AID 2283009; active = hit-call score of the fitted dose curve at least 0.9, where 1 is the maximum). The method, boiled down:
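Transactivation of exogenous RARg-Gal4 fusion measured as reporter transcript induction after 24 h in transfected HepG2 cells. RNA reverse-transcribed, amplified, fluorescently labeled and resolved by capillary electrophoresis; increase relative to DMSO.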

In assay [8] the target is human RAR-related Orphan Receptor gamma (RORg), RORC (gene 6097) (UniProt P51449). In words: ATG_RORg_TRANS: Attagene TRANS-FACTORIAL HepG2 Assay for human RAR-related Orphan Receptor gamma (RORg) (AID 2283011; active = hit-call score of the fitted dose curve at least 0.9, where 1 is the maximum). The method, boiled down:
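Chimeric RORg-Gal4 transactivation in transfected HepG2; 24 h exposure; RT-PCR/capillary electrophoresis readout of reporter mRNA, DMSO baseline.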

For assay [9], the target named is Retinoic acid receptor RXR-alpha (Homo sapiens) (UniProt P19793). Nature of the assay: ATG_RXRa_TRANS: Attagene TRANS-FACTORIAL HepG2 Assay for human Retinoid X Receptor alpha (RXRa) (AID 2283012; active = hit-call score of the fitted dose curve at least 0.9, where 1 is the maximum). Summed up: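 TRANS format reporting activity of exogenous RXRa-Gal4 chimera in transiently transfected HepG2, 24 h exposure. Reporter transcripts quantified by RT-PCR with capillary electrophoresis, with gain of signal scored relative to DMSO.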

The target of assay [10] is human Retinoid X Receptor beta (RXRb), RXRB (gene 6257) (UniProt P28702). Nature of the assay: ATG_RXRb_TRANS: Attagene TRANS-FACTORIAL HepG2 Assay for human Retinoid X Receptor beta (RXRb) (AID 2283013; active = hit-call score of the fitted dose curve at least 0.9, where 1 is the maximum). Summed up:
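Readout is reporter transcript induction after 24 h dosing. It is measured by RT-PCR of total RNA followed by fluorescent capillary electrophoresis. HepG2 liver cells carry transfected multiple reporter units driven by an exogenous RXRb-Gal4 fusion; activity is relative to DMSO.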

For assay [11], the target named is human Thyroid Receptor alpha (THRa1), THRA (gene 7067) (UniProt P10827). Nature of the assay: ATG_THRa1_TRANS: Attagene TRANS-FACTORIAL HepG2 Assay for human Thyroid Receptor alpha (THRa1) (AID 2283014; active = hit-call score of the fitted dose curve at least 0.9, where 1 is the maximum). The method, boiled down: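 Measured here is mRNA from a GAL4-UAS reporter in transfected HepG2 cells carrying a Gal4-fused receptor, 24 h post-dose. DMSO served as negative control and baseline.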
Chain of human Thyroid Receptor alpha (THRa1), THRA (gene 7067) (P10827 whole entry, looked up, the tested form may be a part): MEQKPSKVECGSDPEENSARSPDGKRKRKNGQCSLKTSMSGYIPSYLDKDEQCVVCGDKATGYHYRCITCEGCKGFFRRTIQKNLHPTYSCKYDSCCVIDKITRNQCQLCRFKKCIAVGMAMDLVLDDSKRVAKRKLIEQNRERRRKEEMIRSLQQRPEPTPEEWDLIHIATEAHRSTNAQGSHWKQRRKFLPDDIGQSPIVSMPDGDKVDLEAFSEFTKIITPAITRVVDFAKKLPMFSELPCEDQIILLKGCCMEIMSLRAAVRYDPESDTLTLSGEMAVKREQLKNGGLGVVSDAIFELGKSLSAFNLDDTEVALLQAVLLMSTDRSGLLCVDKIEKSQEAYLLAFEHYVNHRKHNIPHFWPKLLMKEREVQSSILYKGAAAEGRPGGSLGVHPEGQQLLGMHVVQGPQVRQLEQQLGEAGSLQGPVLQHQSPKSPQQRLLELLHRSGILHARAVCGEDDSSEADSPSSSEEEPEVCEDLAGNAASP

Read-out in assay [12]: E-selectin (Homo sapiens) (UniProt P16581)
Nature of the assay: BSK_3C_Eselectin: BioMAP Diversity Plus: 3C Assay for Eselectin Biomarker Activity (AID 2283015).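 For outcome: cell surface E-selectin protein quantified by ELISA 24 h after dosing.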 Particulars: primary human endothelial cells (HUVEC); actives raise or lower the signal. The method, boiled down:
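Endpoint derived by bidirectional fitting against DMSO vehicle; signal is ELISA-detected E-selectin from primary HUVEC at 24 h post-dosing, with parallel SRB staining (0.1% SRB, 560 nm) flagging cytotoxicity.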

Read-out in assay [13]: Interleukin-1 alpha (IL1a), IL1A (gene 3552)
In words: BSK_BE3C_IL1a: BioMAP Diversity Plus: BE3C Assay for Interleukin-1 alpha (IL1a) Biomarker Activity (AID 2283016). Particulars: primary human bronchial epithelial cells; actives raise or lower the signal. The method, boiled down: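 IL-1a measured by ELISA after 24 h treatment of human primary bronchial epithelial cells, with gain or loss of signal fitted versus DMSO. Parallel cultures stained with SRB gauge overt cytotoxicity.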

Read-out in assay [14]: Monocyte Chemoattractant Protein-1 (MCP1), CCL2 (gene 6347)
Nature of the assay: BSK_3C_MCP1: BioMAP Diversity Plus: 3C Assay for Monocyte Chemoattractant Protein-1 (MCP1) Biomarker Activity (AID 2283017). The following applies: primary human endothelial cells (HUVEC); actives raise or lower the signal. Summed up: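 Using human vascular primary endothelium, researchers measured MCP-1 by ELISA 24 h after treatment, with DMSO serving as negative control for bidirectional fitting.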

Read-out in assay [15]: Monocyte Chemoattractant Protein-1 (MCP1), CCL2 (gene 6347)
In words: BSK_4H_MCP1: BioMAP Diversity Plus: 4H Assay for Monocyte Chemoattractant Protein-1 (MCP1) Biomarker Activity (AID 2283018). The following applies: primary human endothelial cells (HUVEC); actives raise or lower the signal. The method, boiled down:
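ELISA of MCP-1 (CCL2) 24 h after chemical dosing of HUVEC in the BioMAP 4H system. Gain or loss versus DMSO fitted; parallel SRB staining (560 nm) tracked overt cytotoxicity.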

Read-out in assay [16]: Human Leukocyte Antigen - DR isotype (HLADR), HLA-DRA (gene 3122)
In words: BSK_3C_HLADR: BioMAP Diversity Plus: 3C Assay for Human Leukocyte Antigen - DR isotype (HLADR) Biomarker Activity (AID 2283019).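 For outcome: ELISA of cell-surface HLA-DR on HUVEC 24 h after dosing.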 Particulars: primary human endothelial cells (HUVEC); actives raise or lower the signal. The method, boiled down: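 Compound added to primary HUVEC cultures, 24 h incubation, then HLA-DR determined by ELISA; endpoint derived by bidirectional fitting relative to DMSO negative control.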

The target in assay [17] is human Peroxisome Proliferator-activated Receptor delta (PPARd), PPARD (gene 5467) (UniProt Q03181). Nature of the assay: ATG_PPARd_TRANS: Attagene TRANS-FACTORIAL HepG2 Assay for human Peroxisome Proliferator-activated Receptor delta (PPARd) (AID 2283002; active = hit-call score of the fitted dose curve at least 0.9, where 1 is the maximum). Summed up:
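Cell-based TRANS reporter: HepG2, transient MRTU transfection, 24 h exposure. Readout = reporter mRNA (RT-PCR/CE, 6-FAM). Gain-of-signal fit vs DMSO control.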

Assay [18] deals with human Retinoic Acid Receptor beta (RARb), RARB (gene 5915) (UniProt P10826). In words: ATG_RARb_TRANS: Attagene TRANS-FACTORIAL HepG2 Assay for human Retinoic Acid Receptor beta (AID 2283004; active = hit-call score of the fitted dose curve at least 0.9, where 1 is the maximum). The method, boiled down:
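Fluorescent capillary-electrophoresis detection of GAL4-UAS reporter mRNA defines the endpoint, with induction over DMSO-treated wells scored as activity. Transiently transfected human hepatoma HepG2 cells expressing exogenous NR–Gal4 proteins are exposed to test chemicals for 24 h.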

Assay [19] has as its target Nuclear receptor subfamily 1 group I member 2 (Homo sapiens) (UniProt O75469). Nature of the assay: ATG_PXR_TRANS: Attagene TRANS-FACTORIAL HepG2 Assay for human Pregnane X Receptor (PXR) (AID 2283008; active = hit-call score of the fitted dose curve at least 0.9, where 1 is the maximum). Summed up:
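HepG2 transfected (FuGene 6) with GAL4-UAS reporter units + PXR-Gal4 chimera; dosed 24 h. Total RNA → oligo(dT) RT → PCR → 6-FAM primer extension → HpaI cut → CE. Gain-of-signal vs DMSO.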

Assay [20] has as its target human RAR-related Orphan Receptor beta (RORb), RORB (gene 6096) (UniProt Q92753). Nature of the assay: ATG_RORb_TRANS: Attagene TRANS-FACTORIAL HepG2 Assay for human RAR-related Orphan Receptor beta (RORb) (AID 2283010; active = hit-call score of the fitted dose curve at least 0.9, where 1 is the maximum). Summed up:
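Read-out is reporter mRNA induction, quantified by RT-PCR with fluorescent capillary electrophoresis, 24 h post-dose in transiently transfected HepG2 expressing exogenous NR-Gal4 chimera. Activity fitted upward versus DMSO.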

Chain of E-selectin (Homo sapiens) (P16581 whole entry, looked up): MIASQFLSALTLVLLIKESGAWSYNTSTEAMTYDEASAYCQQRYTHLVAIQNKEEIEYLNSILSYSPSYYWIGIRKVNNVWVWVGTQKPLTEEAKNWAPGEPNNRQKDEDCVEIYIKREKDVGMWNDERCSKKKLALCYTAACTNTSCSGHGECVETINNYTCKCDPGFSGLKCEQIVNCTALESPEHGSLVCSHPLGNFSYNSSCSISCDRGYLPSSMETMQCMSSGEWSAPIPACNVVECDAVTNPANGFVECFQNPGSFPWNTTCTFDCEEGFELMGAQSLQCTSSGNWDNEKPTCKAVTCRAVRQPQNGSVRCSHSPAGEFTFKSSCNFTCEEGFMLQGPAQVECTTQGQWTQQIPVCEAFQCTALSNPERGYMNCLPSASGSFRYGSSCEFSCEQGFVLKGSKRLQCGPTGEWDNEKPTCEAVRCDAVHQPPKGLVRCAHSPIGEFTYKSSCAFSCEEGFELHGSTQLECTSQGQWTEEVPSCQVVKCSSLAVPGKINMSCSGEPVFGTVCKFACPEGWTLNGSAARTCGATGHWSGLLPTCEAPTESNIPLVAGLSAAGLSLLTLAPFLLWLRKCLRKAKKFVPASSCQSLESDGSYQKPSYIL
Chain of human Retinoic Acid Receptor gamma (RARg), RARG (gene 5916) (P13631 whole entry, looked up, the tested form may be a part): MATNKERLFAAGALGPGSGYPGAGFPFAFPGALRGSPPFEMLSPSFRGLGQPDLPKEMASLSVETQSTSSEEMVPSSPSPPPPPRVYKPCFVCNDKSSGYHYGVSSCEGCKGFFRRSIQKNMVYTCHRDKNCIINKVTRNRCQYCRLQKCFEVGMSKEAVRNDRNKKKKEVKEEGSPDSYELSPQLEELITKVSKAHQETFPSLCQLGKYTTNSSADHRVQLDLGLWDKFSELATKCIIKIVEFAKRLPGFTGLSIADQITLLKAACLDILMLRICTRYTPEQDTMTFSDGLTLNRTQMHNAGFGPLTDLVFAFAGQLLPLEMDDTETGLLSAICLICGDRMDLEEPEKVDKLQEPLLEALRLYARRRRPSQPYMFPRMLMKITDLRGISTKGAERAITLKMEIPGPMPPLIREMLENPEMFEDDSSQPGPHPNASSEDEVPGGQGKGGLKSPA
Chain of human RAR-related Orphan Receptor beta (RORb), RORB (gene 6096) (Q92753 whole entry, looked up, the tested form may be a part): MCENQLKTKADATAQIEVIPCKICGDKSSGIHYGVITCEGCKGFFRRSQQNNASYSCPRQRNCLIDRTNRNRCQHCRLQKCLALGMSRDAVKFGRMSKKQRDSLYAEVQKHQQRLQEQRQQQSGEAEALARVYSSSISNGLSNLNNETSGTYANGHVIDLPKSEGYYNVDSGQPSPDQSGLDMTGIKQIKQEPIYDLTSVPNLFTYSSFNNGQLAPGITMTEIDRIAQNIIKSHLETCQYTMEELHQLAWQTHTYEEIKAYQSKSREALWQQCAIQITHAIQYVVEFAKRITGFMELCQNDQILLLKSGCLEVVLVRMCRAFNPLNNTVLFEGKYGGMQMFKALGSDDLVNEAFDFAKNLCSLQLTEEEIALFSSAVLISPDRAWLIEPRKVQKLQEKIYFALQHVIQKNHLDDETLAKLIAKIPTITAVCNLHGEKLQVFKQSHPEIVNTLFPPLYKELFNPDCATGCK
Chain of human Retinoic Acid Receptor beta (RARb), RARB (gene 5915) (P10826 whole entry, looked up, the tested form may be a part): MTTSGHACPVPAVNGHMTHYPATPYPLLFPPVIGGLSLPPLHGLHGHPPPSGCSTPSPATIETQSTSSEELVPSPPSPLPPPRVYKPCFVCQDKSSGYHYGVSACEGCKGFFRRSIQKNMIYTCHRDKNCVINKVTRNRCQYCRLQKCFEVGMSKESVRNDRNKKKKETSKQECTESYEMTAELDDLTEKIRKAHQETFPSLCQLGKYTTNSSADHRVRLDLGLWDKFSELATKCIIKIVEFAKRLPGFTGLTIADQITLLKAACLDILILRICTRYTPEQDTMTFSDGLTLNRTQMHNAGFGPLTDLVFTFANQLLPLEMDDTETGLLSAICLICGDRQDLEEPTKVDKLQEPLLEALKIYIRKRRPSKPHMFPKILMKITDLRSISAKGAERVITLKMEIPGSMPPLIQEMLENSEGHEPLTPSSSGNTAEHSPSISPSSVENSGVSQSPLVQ
Chain of Nuclear receptor subfamily 1 group I member 2 (Homo sapiens) (O75469 whole entry, looked up, the tested form may be a part): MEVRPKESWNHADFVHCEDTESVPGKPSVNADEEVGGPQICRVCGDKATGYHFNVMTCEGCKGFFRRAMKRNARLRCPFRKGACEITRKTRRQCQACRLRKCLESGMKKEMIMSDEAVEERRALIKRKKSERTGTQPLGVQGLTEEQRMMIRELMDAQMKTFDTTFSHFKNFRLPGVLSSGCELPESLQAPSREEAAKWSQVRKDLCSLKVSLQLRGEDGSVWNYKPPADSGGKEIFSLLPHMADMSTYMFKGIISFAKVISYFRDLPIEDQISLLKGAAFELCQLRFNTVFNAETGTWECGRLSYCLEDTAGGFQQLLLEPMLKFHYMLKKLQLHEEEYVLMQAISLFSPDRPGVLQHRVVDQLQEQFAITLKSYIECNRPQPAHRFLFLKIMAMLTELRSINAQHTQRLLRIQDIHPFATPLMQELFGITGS
Chain of human Peroxisome Proliferator-activated Receptor delta (PPARd), PPARD (gene 5467) (Q03181 whole entry, looked up): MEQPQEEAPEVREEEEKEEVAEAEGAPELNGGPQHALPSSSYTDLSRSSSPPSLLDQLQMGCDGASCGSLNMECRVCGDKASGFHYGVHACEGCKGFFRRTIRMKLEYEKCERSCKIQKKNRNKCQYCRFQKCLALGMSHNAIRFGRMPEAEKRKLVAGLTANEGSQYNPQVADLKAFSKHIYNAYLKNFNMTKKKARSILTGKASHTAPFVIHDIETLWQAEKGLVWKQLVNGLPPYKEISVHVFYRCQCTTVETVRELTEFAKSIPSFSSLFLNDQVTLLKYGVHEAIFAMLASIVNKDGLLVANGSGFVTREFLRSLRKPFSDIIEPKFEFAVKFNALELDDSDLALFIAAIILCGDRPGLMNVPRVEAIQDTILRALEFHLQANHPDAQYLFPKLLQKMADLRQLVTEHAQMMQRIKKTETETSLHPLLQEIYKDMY
Chain of human RAR-related Orphan Receptor gamma (RORg), RORC (gene 6097) (P51449 whole entry, looked up, the tested form may be a part): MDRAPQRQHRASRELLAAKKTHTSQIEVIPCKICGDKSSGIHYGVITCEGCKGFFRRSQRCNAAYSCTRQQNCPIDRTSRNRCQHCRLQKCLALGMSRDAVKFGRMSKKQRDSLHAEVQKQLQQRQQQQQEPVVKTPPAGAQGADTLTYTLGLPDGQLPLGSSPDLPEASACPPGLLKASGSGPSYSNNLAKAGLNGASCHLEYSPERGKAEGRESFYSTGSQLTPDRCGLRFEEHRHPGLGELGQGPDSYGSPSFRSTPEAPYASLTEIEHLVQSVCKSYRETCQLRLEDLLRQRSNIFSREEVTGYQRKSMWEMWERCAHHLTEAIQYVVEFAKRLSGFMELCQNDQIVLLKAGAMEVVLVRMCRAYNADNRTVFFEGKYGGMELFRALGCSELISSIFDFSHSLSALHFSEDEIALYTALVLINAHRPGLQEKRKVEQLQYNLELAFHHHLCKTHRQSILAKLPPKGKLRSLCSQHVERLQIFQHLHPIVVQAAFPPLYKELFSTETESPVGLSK

Consider `CCCCCCCCCCCC`, for which the AC50 is 30.2 µM (active) in [1]; 36.1 µM (active) and 31 µM (active) in assay [5]; 20 µM (active) in [12]; 9.52 µM (active) and 8.11 µM (active) in assay [13]. Besides, the result in [1], in assay [2], in assay [3], in [4], in [6] and in [7] was inactive. The compound was called inactive in assay [8], in assay [9], in assay [10], in assay [11], in assay [12] and in assay [14]. Further, the outcome in assay [15] and in [16] was inactive.

With `C=CC(=C)CC/C=C(\C)CCC=C(C)C`, the result in assay [1], in [17], in [3], in assay [18], in assay [4] and in assay [5] was inactive. Also, the outcome in assay [20], in assay [8], in assay [12], in assay [13], in assay [14] and in assay [15] was inactive. Besides, the outcome in assay [16] was inactive. For the same compound, the half-maximal activity concentration (AC50) in [19] is 6.93 µM (active).

On to `O=P(O)(O)CCC(F)(F)C(F)(F)C(F)(F)C(F)(F)C(F)(F)C(F)(F)F`, for which the AC50 in assay [1] is 0.447 µM (active). Moreover, the result in [1], in assay [2], in assay [17], in assay [3], in assay [18] and in assay [5] was inactive. Besides, the call in [6], in assay [7], in [20], in [8], in assay [9] and in assay [11] was inactive. Further, the outcome in assay [12], in assay [13], in assay [14], in assay [15] and in assay [16] was inactive.

As to `CCCCC(CC)C(=O)OCCOCCOCCOCCOC(=O)C(CC)CCCC` (stereo not given), the outcome in assay [1], in assay [2], in assay [3], in assay [6], in [9] and in assay [11] was inactive. The outcome in assay [13], in assay [14] and in assay [15] was inactive. The half-maximal activity concentration (AC50) in assay [5] is 20 µM (active); in assay [12], 13.6 µM (active); in assay [16], 11.4 µM (active).

In the case of `O=C(NCc1ncc(C(F)(F)F)cc1Cl)c1c(Cl)cccc1Cl`, the result in assay [1], in [2], in assay [3], in assay [18], in assay [4] and in assay [5] was inactive. Further, the compound was classed as inactive in assay [7], in assay [9], in [10], in assay [11], in [12] and in assay [13]. Further, the outcome in assay [14], in assay [15] and in [16] was inactive. Also, the AC50 in [6] is 13.7 µM (active); in assay [19], 0.675 µM (active).

With `Oc1c(Cl)cc(Cl)cc1Sc1cc(Cl)cc(Cl)c1O`, the AC50 in assay [1] is 22.2 µM (active) and 18.5 µM (active); in assay [3], 33.5 µM (active) and 34.8 µM (active); in [5] it was 5.56 µM (active) and 4.63 µM (active); in [6], 2.69 µM (active); in assay [19], 1.9 µM (active); in assay [12], 31.1 µM (active) and 29.8 µM (active). Moreover, the AC50 in [13] is 7.68 µM (active) and 8.04 µM (active); in assay [14], 36.2 µM (active) and 35.9 µM (active); in [15] it was 9.13 µM (active) and 5.86 µM (active); in assay [16], 15.5 µM (active) and 22.3 µM (active). The call in assay [17], in assay [7], in assay [20], in [8], in assay [9] and in assay [11] was inactive.
